# CYP2C19 act – activators of human cytochrome P450 2C19; recombinant CYP2C19, luciferin-H EGE luminescence; active compounds read high; 0 = fully inhibited enzyme, 1 = untreated enzyme; activation factor at 5 µM; 96,000 tested, under 10 active; P33261;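 active = activation factor of at least 2 at 5 µM in the primary screen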;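 also: 0 = wells with 2.5 mM tranylcypromine and 1 = vehicle-only wells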
# CYP2C9 inh – inhibitors of human CYP2C9; inhibition, % at 5 µM; P11712; CYP2C9 Supersomes, luciferin-H conversion, luminescence; 20% of 96,000 active;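 active = blocking of liver enzyme CYP2C9 beyond about 50% at 5 µM, limit read from the data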
# sEH act – increases human soluble epoxide hydrolase activity | AID 717 | purified human sEH enzymatic activity, activator screen | activation, % at 2 µM | 0.04% of 91,000 active; in the data active = activation above about 37%
# Target sequence (P34913 whole entry, looked up): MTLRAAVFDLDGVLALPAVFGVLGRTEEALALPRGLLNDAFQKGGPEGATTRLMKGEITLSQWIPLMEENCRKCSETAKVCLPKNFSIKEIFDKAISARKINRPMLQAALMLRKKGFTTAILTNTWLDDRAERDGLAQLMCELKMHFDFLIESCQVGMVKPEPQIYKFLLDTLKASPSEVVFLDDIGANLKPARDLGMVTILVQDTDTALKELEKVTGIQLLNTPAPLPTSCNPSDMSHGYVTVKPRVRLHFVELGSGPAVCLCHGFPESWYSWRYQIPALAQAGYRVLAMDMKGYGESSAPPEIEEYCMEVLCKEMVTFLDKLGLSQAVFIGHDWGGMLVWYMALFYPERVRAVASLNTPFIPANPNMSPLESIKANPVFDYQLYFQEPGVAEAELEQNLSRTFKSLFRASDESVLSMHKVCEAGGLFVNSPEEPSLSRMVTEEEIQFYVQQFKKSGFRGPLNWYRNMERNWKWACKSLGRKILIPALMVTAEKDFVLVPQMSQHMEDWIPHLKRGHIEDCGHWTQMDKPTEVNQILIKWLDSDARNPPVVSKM
# CYP2C9 act – activators of human CYP2C9; recombinant CYP2C9, luciferin-H conversion, luminescence; active compounds read high; factor 1 = untreated enzyme, 0 = blocked; activation factor at 5 µM; 1.4% of 96,000 active;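 active = activation factor of 2 or more for CYP2C9 at a 5 µM dose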;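 also: 0 = sulfaphenazole-blocked wells and 1 = vehicle-only wells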
# CYP2C19 inhib – inhibitors of human CYP2C19; CYP2C19 Supersomes, luciferin-H EGE luminescence, 30 min; inhibition, % at 5 µM; 21% of 96,000 active; AID 778;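 active = CYP2C19 inhibition above a set limit at 5 µM in the primary screen, cut at about 50% in these data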;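 also: plate controls were negative control wells for no effect and 2.5 mM tranylcypromine positive control for full effect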
# sEH inh – inhibitors of human soluble epoxide hydrolase; recombinant human sEH enzymatic activity assay; 0.34% of 91,000 active; P34913; AID 707; inhibition, % at 2 µM; in the data active = inhibition above about 80%
# The depositor's hits bear a star; x = no result given. A selection: hits, their analogues and other compounds. The true share with any hit is near 27%.
SMILES,CYP2C19 act,CYP2C9 inh,sEH act,CYP2C9 act,CYP2C19 inhib,sEH inh
Cc1cccc(NC(=O)NCCc2c[nH]c3ccccc23)c1,0.1,-61,-68,1.6,93*,68
CCOc1ccc(C2C(C(=O)c3ccco3)=C(O)C(=O)N2CCCn2ccnc2)cc1 (stereo unspecified),0.9,49,-1,0.5,6,2
COc1ccccc1-c1nnc(SCC(=O)N2CCC(C)CC2)o1,0.2,-291,4,3.9*,76*,-2
OC(COc1c(Br)cc(Br)cc1Br)CN1CCOCC1 (stereo unspecified),0.1,-4,-2,1,92*,3
COCCNC(=O)C(C)N(c1ccc(OC)cc1)S(C)(=O)=O (stereo unspecified),0.8,-29,5,1.3,23,-4
CCC(C)NC(=O)CCNS(=O)(=O)c1ccc(Br)cc1 (stereo unspecified),0.5,-116,x,2.2*,49,x
Cc1nn(CC(=O)Nc2sc3c(c2C#N)CCC(C(C)(C)C)C3)c(C)c1[N+](=O)[O-] (stereo unspecified),0.9,48,-4,0.5,8,3
CCOC(=O)/C(=N/Nc1ccccc1)c1csc(Nc2ccccc2)n1,0.9,44,7,0.6,7,-7
Nn1c(SCc2nc3ccccn3c2Br)nnc1-c1cccnc1,0.9,-153,-4,2.5*,9,6
CCN(CC)C(=O)N1CCN(S(=O)(=O)c2ccc(C)c(C)c2)CC1,0,-123,-6,2.2*,98*,9
Cc1csc(NC(=O)CSc2nc(C)cs2)n1,0.4,14,11,0.9,58*,-10
CCOC(=O)CC1(C)NC(=O)c2c(C)sc(C(=O)OCC)c2N1 (stereo unspecified),0.6,23,-7,0.8,36,8
CC1(C)NC(=O)N(CCCOc2ccccc2Br)C1=O,0.1,57*,0,0.4,89*,0
Cc1nc2sc(C(c3ccc(C(C)C)cc3)N3CCN(CCO)CC3)c(O)n2n1 (stereo unspecified),1,-6,x,1.1,2,x
O=C(COc1ncnc2ccccc12)NCCC1=CCCCC1,0.5,27,x,0.7,54*,x
CCCN1C(=O)/C(=C/c2ccc(C)s2)NC1=S,x,x,-10,x,x,13
Cc1cc(NC(=O)COc2ccc(N(C)S(=O)(=O)c3ccccc3)cc2)no1,0.8,55*,x,0.4,22,x
O=C(Nc1c(C(=O)N2CCOCC2)cnn1-c1ccccc1Cl)c1ccco1,1.2,-29,10,1.3,-18,-8
Cc1ccc2c(c1)c1ncnc(N3CCC4(CC3)OCCO4)c1n2C,0.9,62*,3,0.4,12,-3
O=C(C1CCCN(S(=O)(=O)c2ccc(Br)s2)C1)N1CCCCCC1 (stereo unspecified),0.4,12,-11,0.9,63*,10
Cc1ccsc1C1Nc2ccc3ncccc3c2C2=C1C(=O)CCC2 (stereo unspecified),0.1,85*,-15,0.2,90*,16
O=C(CSc1nc2ccccc2c(=O)[nH]1)c1ccc(O)c(O)c1,0.8,77*,x,0.2,22,x
Cc1cccn2c(=O)c3cc(C#N)c(=O)n(Cc4cccnc4)c3nc12,1.1,-2,x,1,-12,x
CCOC(=O)N1CCN(C(=O)c2oc3ccc(S(=O)(=O)N4CCCCCC4)cc3c2C)CC1,0.2,73*,32,0.3,80*,-31
N#C/C(Cn1c[n+](NC(=O)Nc2ccccc2)cn1)=N/O,0.8,19,5,0.8,18,-4
SMILES,CYP2C19 act,CYP2C9 inh,sEH act,CYP2C9 act,CYP2C19 inhib,sEH inh
NC(=O)c1noc(C(=O)N(CC(=O)NC2CCCC2)Cc2ccc3c(c2)OCO3)c1N,x,x,16,x,x,-13
CCCNC(=O)c1ccc(N(Cc2ccccc2)S(C)(=O)=O)cc1,0.6,26,-7,0.7,35,5
O=C(COC(=O)CCC(=O)c1cccs1)Nc1cc(S(=O)(=O)N2CCOCC2)ccc1Cl,0.5,80*,-8,0.2,46,10
O=C(c1ccc(C#Cc2ccccc2)o1)N1CCN(c2ccccn2)CC1,0.8,56*,0,0.4,15,1
Cc1cccc2c1N1C(=O)c3c(C(=O)O)cccc3C1CC2C (stereo unspecified),x,x,-4,x,x,6
Cc1cc(=O)oc2cc(Oc3ncccn3)ccc12,0.8,7,-4,0.9,17,7
